Shown are actives, neighbours in structure and some others; about 2.5% of the full set was active somewhere.
Rce1 inhib – yeast Ras-converting enzyme inhibition | Q03530 | calls only | AID 2563 | 0.27% of 290,000 active | yeast membranes, quenched prenylated peptide cleavage fluorescence;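 active means fall in fluorescence gain of 50% or more versus controls, with final raw signal at or below 3038400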;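 further: plate controls were neutral control wells for no effect and wells lacking membranes for full effect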
UBC13 polyUb – blocks human UBC13 polyubiquitin chain formation; 0.47% of 330,000 active; P61088; TR-FRET; inhibition, % at 20 µM; in the data active means inhibition above about 45%, passing the limit was not always enough
Target sequence (P61088 whole entry, looked up): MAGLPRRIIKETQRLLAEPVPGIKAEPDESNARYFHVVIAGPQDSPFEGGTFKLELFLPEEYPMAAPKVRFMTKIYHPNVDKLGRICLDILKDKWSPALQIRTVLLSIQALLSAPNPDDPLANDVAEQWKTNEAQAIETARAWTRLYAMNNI
MEKK2 WT-MEK5 – raises or lowers MEK5 binding to wildtype human MEKK2 PB1 domain; binding response (% of control), % at 10 µM; Q9Y2U5; bead flow cytometry, Alexa488-MEK5 binding to MEKK2 WT; actives lie on both sides; 1.1% of 290,000 active; AID 1531; in the data active means binding response below about 67% or above about 130%
MEKK2 mut-MEK5 – signal of MEK5 binding to mutant human MEKK2 PB1 domain. bead flow cytometry, Alexa488-MEK5 binding to MEKK2 mutant. AID 1530. 0.35% of 290,000 active. percent response, % at 10 µM; in the data active means percent response above about 24%, passing the limit was not always enough
MEKK3 PB1 HTS – modulators (inhibitors or enhancers) of MEK5 binding to human MEKK3 PB1 domain. Q99759. bead-based flow cytometry, Alexa488-MEK5 binding to MEKK3; actives lie on both sides; 0 = blocked by unlabeled MEK5, 100 = vehicle. binding response (% of control), % at 10 µM. 1.4% of 290,000 active. AID 1529;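 active means binding response more than 3 SD above or below the average of its plate-row segment, actives on both sides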;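 further: Alexa488 bead fluorescence after subtracting the streptavidin-only scavenger bead signal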
MEKK2wt confirm – raises or lowers MEK5 binding to wildtype human MEKK2, retest; binding response (% of control), % at 10 µM; shares compounds with MEKK3 PB1 HTS; 2.4% of 5,900 active; bead flow cytometry, Alexa488-MEK5 binding to MEKK2 WT; actives lie on both sides; in the data active means binding response below about 16% or above about 210%; inactive means in between
MEKK2mut confirm – signal of MEK5 binding to mutant human MEKK2, retest | shares compounds with MEKK3 PB1 HTS | bead flow cytometry, Alexa488-MEK5 binding to MEKK2 mutant | percent response, % at 10 µM | 2% of 5,900 active | AID 1893; in the data active means percent response mostly above about 71%, no sharp cut-off; inactive means mostly below about 38%;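 further: higher means compound restores mutant binding toward wildtype level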
MEKK3 confirm – MEKK3-MEK5 PB1 inhibition, single concentration confirmation; 1.8% of 5,900 active; shares compounds with MEKK3 PB1 HTS; binding response (% of control), % at 10 µM; bead flow cytometry, Alexa488-MEK5 binding to MEKK3; hits give low values;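 active means binding response below 72% of control, or above a set upper limit, though filed actives all read lower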;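 further: 100% = DMSO only wells and 0% = binding blocked by excess unlabeled MEK5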
Numbers without * were called inactive; i = inactive; u = inconclusive; x = no result shown; [ ] = another dose, or the depositor's remark.

SMILES	Rce1 inhib	UBC13 polyUb	MEKK2 WT-MEK5	MEKK2 mut-MEK5	MEKK3 PB1 HTS	MEKK2wt confirm	MEKK2mut confirm	MEKK3 confirm
O=C(Nc1ccc(S(=O)(=O)Nc2ncccn2)cc1)c1ccccc1Br	x	8	106	2	107	x	x	x
COc1ccc(C2c3ccc(O)cc3Oc3ncn(Cc4ccco4)c(=N)c32)cc1OC (configuration not stated)	i	-3	108	3	99	x	x	x
Cc1ccc2nc(N(CCCN(C)C)C(=O)CS(=O)(=O)c3ccccc3)sc2c1	i	5	x	x	x	x	x	x
CN(C)CC(CCC(CN(C)C)C(O)(c1ccccc1)c1ccccc1)C(O)(c1ccccc1)c1ccccc1 (configuration not stated)	i	20	149*	21	108	161	45	117
Cc1ccc(C)c(-c2ccc(=O)n(Cc3cccc(Br)c3)n2)c1	i	6	106	11	110	x	x	x
COC(=O)c1ccc(C2c3c(oc4ccc(Cl)cc4c3=O)C(=O)N2CCN2CCOCC2)cc1 (configuration not stated)	i	1	128	28	131*	99	3	102
CCC(CC)NC(=O)CON=C1c2ccccc2-c2ccccc21	i	8	107	0	146*	99	-2	102
S=C(NCCCN1CCOCC1)Nc1ccc(Cl)c(Cl)c1	i	13	109	0	63*[inhibitor]	89	-9	79
COc1ccccc1NS(=O)(=O)c1cc(NC(=O)CCC(=O)c2cccs2)ccc1Cl	i	1	108	0	147*	99	-6	97
Cc1ccc(Cn2c(=N)n(CC(O)COc3ccccc3)c3ccccc32)cc1 (configuration not stated)	i	43	134*	13	109	131	17	105
CC1CCCC(C)N1CCCNC(=O)c1cc2c(s1)-c1ccccc1OC2 (configuration not stated)	u	34	133	9	102	x	x	x
CCCCCc1cc(=O)oc2c(C(CCN3CCN(c4ccccc4)CC3)c3ccc4c(c3)OCO4)c(OC)cc(OC)c12 (configuration not stated)	i	16	134	9	106	x	x	x
CCc1c(C)nc2ccc(Br)cc2c1SCCC#N	i	u	90	-4	85	x	x	x
CC(=O)Nc1ccc(C(=O)Nc2ccc(S(=O)(=O)NCC3CCCO3)cc2)cc1 (configuration not stated)	i	-16	98	-2	99	x	x	x
Cc1ccc(S(=O)(=O)N2CCOCC2)cc1NC(=O)CSc1nnc2cc(C)c3ccccc3n12	i	7	107	4	141*	98	-5	95
CCC(C)[C@H](NS(=O)(=O)c1ccc(C)cc1)C(=O)N1CCC(C(=O)N2CCC(C(=O)OC)CC2)CC1 (some centres not stated)	i	-3	95	0	96	x	x	x
Cc1cc(C)nc(N/N=C/c2ccccc2OCc2ccc([N+](=O)[O-])cc2)n1	i	9	101	-2	96	x	x	x
Oc1ccccc1CN1CCCN(Cc2ccccc2O)C1	i	0	111	7	124*	107	3	101
Cc1ncc([N+](=O)[O-])n1CC(=O)Nc1ccc(F)cc1	i	4	102	3	103	x	x	x
Cc1cc2nnc(SCCCCN3C(=O)c4ccccc4C3=O)n2c2ccccc12	x	x	101	3	100	x	x	x
CC(C)(C)C(=O)NC(=S)NCCc1ccccc1	i	5	1.0*[inhibitor]	-39	1.0*[inhibitor]	102	0	105
COc1ccc(NC(=S)NN2C(C)CCCC2C)cc1 (configuration not stated)	i	4	114	3	111	x	x	x
Cc1ccc(-c2cc(C(=O)Nc3nccs3)c3ccccc3n2)c(C)c1	i	0	106	0	152*	105	-6	101
